Bioassay records: PubChem BioAssay, National Center for Advancing Translational Sciences (NCATS)
DRD3 antagonist = qHTS of D3 Dopamine Receptor Antagonist: qHTS; 360,000 compounds, 2.5% hits; max response, negative = inhibition, %; AID 652054, 2013; D3R cells, DiscoveRx beta-arrestin luminescence, antagonist mode; active compounds read low; D(3) dopamine receptor (Homo sapiens), P35462; in the data active means max response below about -50%; inconclusive means no clear call, values can overlap the other calls
Target sequence (P35462 whole entry, looked up): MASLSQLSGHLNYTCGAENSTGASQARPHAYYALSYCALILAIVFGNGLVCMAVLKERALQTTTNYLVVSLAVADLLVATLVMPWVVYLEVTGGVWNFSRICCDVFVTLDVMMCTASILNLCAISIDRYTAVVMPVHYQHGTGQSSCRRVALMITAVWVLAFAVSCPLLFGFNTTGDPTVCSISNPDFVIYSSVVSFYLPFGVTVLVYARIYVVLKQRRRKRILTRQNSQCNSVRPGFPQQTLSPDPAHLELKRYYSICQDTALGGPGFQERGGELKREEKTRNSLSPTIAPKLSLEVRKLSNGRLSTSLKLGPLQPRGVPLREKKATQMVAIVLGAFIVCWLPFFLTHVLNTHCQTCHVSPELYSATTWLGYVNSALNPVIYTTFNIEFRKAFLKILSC
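Cells plated overnight at 1500 cells/well, then exposed to library compounds with dopamine controls for 90 minutes at 37 degrees C. DiscoveRx reagent added for 30–60 minutes at room temperature; luminescence read, quantitative HTS format.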
HEK293 tox = qHTS of GLP-1 Receptor Inverse Agonists: Cytotox Screen; AID 624418, 2012; Potency, µM (doses to about 38.3 µM), hits mostly inhibitors; 410,000 compounds, 0.13% hits; HEK293 cAMP-luciferase reporter cells, luminescence, 24 h;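 further: loss of luciferase light is scored as toxicity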
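Luminescence readout: signal drop marks cytotoxicity. Plated cells grew 12 h at 37 °C, 5% CO2, received 23 nL compound for 24 h, then got luciferase reagent, read after 12 min at RT.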
GLP1R ag = qHTS of GLP-1 Receptor Agonists. Glucagon-like peptide 1 receptor (Homo sapiens), P43220. HEK293 GLP-1R CRE-luciferase, luminescence, 4-6 h; cells express a hypersensitive GLP-1R form. Potency, µM (doses to about 45.6 µM), actives largely listed as activators. 380,000 compounds, 0.007% hits. AID 624172, 2012
ClpP mod = qHTS Assay for Activators of ClpP; ATP-dependent Clp protease proteolytic subunit (Bacillus subtilis (strain 168)), P80244; purified B. subtilis ClpP, FRET peptide cleavage, 20 min; Potency, µM (titrated, usually from 57.5 µM); 340,000 compounds, 1.9% hits; active means well fitted falling curve with a large enough effect; inconclusive means small, poorly fitted or top-dose-only effect; inactive means no such curve, though single readings can be large or run the other way; further: the source files actives as falling curves though it sought activators and does not explain the sign; nearly all actives have a fitted effect of over 65% in size
Target sequence (P80244 whole entry, looked up): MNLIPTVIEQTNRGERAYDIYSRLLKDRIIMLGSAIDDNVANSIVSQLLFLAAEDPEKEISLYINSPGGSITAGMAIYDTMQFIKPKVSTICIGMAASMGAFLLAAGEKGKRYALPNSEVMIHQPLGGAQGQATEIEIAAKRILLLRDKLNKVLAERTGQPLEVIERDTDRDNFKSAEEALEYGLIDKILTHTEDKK
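Buffer: 100 mM Tris/HCl pH8, 100 mM KCl, 0.05% low protease BSA, 2.5% glycerol, 0.01% Tween-20. ClpP 10 microg/mL final; 20 min RT; delta FRET normalized to ADEP and DMSO controls.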
D3 ag = qHTS of D3 Dopamine Receptor Agonist: qHTS; D3R DiscoveRx beta-arrestin cells, luminescence, 90 min; max activation, %; 410,000 compounds, 0.58% hits; D(3) dopamine receptor (Homo sapiens), P35462; in the data active means max activation above about 30%
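Agonist-mode cell screen: cells plated at 1500/well and incubated overnight at 37 °C, then exposed to library compounds for 90 min at 37 °C. Detection reagent was added for 30–60 min at room temperature, and luminescence was read.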
GLP-1R inv ag = qHTS of GLP-1 Receptor Inverse Agonists (Inhibition Mode). AID 624417, 2012. HEK293 GLP-1R CRE-luciferase, luminescence, 24 h; GLP-1R form is constitutively active. Glucagon-like peptide 1 receptor (Homo sapiens), P43220. Potency, µM (titrated, usually from 38.3 µM), hits mostly inhibitors. 410,000 compounds, 1.6% hits; further: nearly all actives have a fitted effect of over 55% in size
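Constitutively active GLP-1R drives a cAMP-responsive luciferase in stably transfected HEK293 cells; test compounds are added after overnight (12 h) attachment and left 24 hr, and signal loss in luminescence marks inhibition.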
A number is an active result; – = inactive; ? = inconclusive; · = no result shown. Shown are actives, neighbours in structure and some others; about 5.7% of the full set was active somewhere. Unless noted, the call rests on the fitted dose curve; in most records, active means well fitted curve in the direction sought with a large enough effect; inconclusive means small, poorly fitted or top-dose-only effect, or another doubt; inactive means no such curve, though single readings can be large; an effect the other way counts as inactive or inconclusive.

SMILES	DRD3 antagonist	HEK293 tox	GLP1R ag	ClpP mod	D3 ag	GLP-1R inv ag
CN(C)c1ccc(CNC(=O)CCn2c(=O)c3cccn3c3ccc(F)cc32)cc1	·	–	·	–	–	–
CC(C)(C)OC(=O)NS(=O)(=O)NOCc1ccccc1	·	·	·	–	·	·
CC(/C=C1\SC(=S)N(CCC(=O)Nc2ccccc2O)C1=O)=C\c1ccccc1	–	–	–	–	–	5.62µM
CC(=O)C1=C(c2ccc(Cl)cc2)N(C(C)=O)n2c(nnc2C2CCCCC2)S1	·	–	·	–	–	–
COc1ccc(C(=O)/C=C/c2cn(CC(O)CN3CCc4ccccc43)c3ccccc23)cc1OC (stereo unspecified)	·	–	·	–	–	10µM
N#Cc1ccccc1NC(=O)c1ccccc1OCC(=O)Nc1ccc2c(c1)oc1ccccc12	–	?	–	–	–	–
CCOC(=O)C(CCSC)Nc1nc(Cl)nc(Nc2ccc(Cl)cc2)n1 (stereo unspecified)	-58	–	–	–	–	–
COc1ccc(NC(=O)c2oc3ccc(S(=O)(=O)N(C)C4CCCCC4)cc3c2C)cc1Cl	·	–	·	28µM	–	–
Cc1sc2nc3c4ccccc4c(NCc4ccco4)nn3c(=O)c2c1C	–	–	–	25.1µM	–	–
N#C/C(=N/Nc1ccc([N+](=O)[O-])cc1)C(=N)N1CCCCC1	-54.2	11.2µM	–	–	–	?
c1ccc(-c2n[nH]c(-c3ccccn3)n2)nc1	–	–	–	25µM	–	–
COC(=O)[C@]12CCCCC=C1N(Cc1ccc3c(c1)OCO3)C(=O)[C@H](CC(=O)NCc1ccc(OC)c(OC)c1)C2	?	–	·	–	–	–
Cc1ccc(Nc2nc(N)nc(CN3CCc4ccccc4C3)n2)cc1	-64	–	–	–	–	?
O=C1C=C(O)c2cccc3cccc1c23	-76	–	–	·	–	–
O=C(COc1cc(F)ccc1[N+](=O)[O-])N1N=C(c2cccs2)CC1c1ccco1 (stereo unspecified)	-55	–	–	–	–	?
CC(C)c1ccc(NC(=O)c2cc(S(=O)(=O)NC3CCCCC3)ccc2F)cc1	·	–	·	–	–	?
Cc1ccc(Cl)cc1NC(=O)C1CCN(c2nc3ccccc3n3cccc23)CC1	·	–	·	–	–	–
CCn1c(SCC(=O)N2CCC(C)CC2)nnc1-c1ccc(S(=O)(=O)N2CCN(C)CC2)cc1	–	–	–	31.6µM	–	–
CCOc1ccc(CN2CCNC(=O)C2CC(=O)NCc2csc(C)n2)cc1 (stereo unspecified)	–	–	–	28µM	–	–
O=C(CN1CCN(c2ccccc2F)CC1)N1CCc2ccccc21	-54	–	–	·	–	–
CCCC12CN3CC(CCC)(CN(C1)C3c1ccccc1)C2=O (stereo unspecified)	·	–	·	–	–	–
COC(=O)c1ccc(NC(=O)c2cccnc2)cc1	–	–	–	–	–	–
COc1ccccc1Cn1cc(C(=O)c2ccc(C)cc2)c(=O)c2cc3c(cc21)OCCO3	·	–	·	–	–	–
Cc1ccc(OCC(=O)NC2CC(C)(C)NC(C)(C)C2)c(C)c1	–	–	–	–	–	?
O=C(c1ccc(Br)cc1)N1CCN(CCc2ccncc2)CC1	·	–	·	–	–	?
SMILES	DRD3 antagonist	HEK293 tox	GLP1R ag	ClpP mod	D3 ag	GLP-1R inv ag
COc1ccccc1CNc1ccc(Br)cn1	–	–	–	·	33	?
COc1cccc(NC(=O)CN(C)C(=O)C23CC4CC(CC(Cl)(C4)C2)C3)c1	–	–	–	–	–	7.9µM
Cc1ccc(S(=O)(=O)/N=C2\C=C(Nc3cccc(C(=O)O)c3)C(=O)c3ccccc32)c(C)c1	-71.5	?	–	·	–	–
Cc1cc(C)cc(NC(=O)C2C3C=CC4(O3)C2C(=O)N(CCN2CCCCC2)C4C(=O)NC2CCCCC2)c1 (stereo unspecified)	–	–	–	–	–	–
COc1ccc(-c2nc(C#N)c(N3CCc4ccccc4C3)o2)cc1OC	–	–	?	?	36	–
C=CCNC(=S)N/N=C(\C)c1ccccn1	-90	–	–	–	–	–
COc1ccc(-n2nnc(-c3nsc(NC(=O)c4cccs4)n3)c2C)cc1OC	·	–	·	–	–	–
CCOC(=O)c1sc2ccccc2c1S(=O)(=O)Nc1ccc(N(C)C)cc1	·	–	·	–	–	?
COc1ccccc1C(=O)NC(CCSC)C(=O)NNC(=O)c1ccc(F)cc1 (stereo unspecified)	–	–	–	28µM	–	–
CCCCN(CC)CCCNC(=O)c1c(C)oc2ncnc(N3CCOCC3)c12	·	–	·	–	60	–
CCc1ccc(S(=O)(=O)c2nnn3c2nc(N2CCCC2)c2sccc23)cc1	·	–	·	?	–	–
COc1cccc(NC(=O)C2(C)CCCN(C(C)C)C2)c1 (stereo unspecified)	–	–	–	–	–	–
O=[N+]([O-])c1ccc2nc(NN=Cc3ccc(O)cc3)sc2c1	-51.9	–	–	·	–	?
CCNC(=O)/C(=C\C=C\c1ccccc1)NC(=O)c1ccc(Br)o1	–	–	–	3.16µM	–	–
CC1CCCCN1S(=O)(=O)c1ccc(C(=O)Nc2nnc(-c3ccccc3Cl)o2)cc1 (stereo unspecified)	-71	–	–	–	–	?
CC1(C(=O)NCCC(F)(F)F)Cc2c(-c3cccc(C(F)(F)F)c3)ccnc2O1 (stereo unspecified)	–	?	–	–	–	?
